Experimental data as given in PubChem BioAssay AID2401 (Southern Research Specialized Biocontainment Screening …, 2010).
Hit rate of the full screen: of about 2,200 compounds, about 530 (24%) were called active.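 Rule for the calls: active = inhibition above a set limit at one or more concentrations of the dose series; inactive = inhibition under that limit at every dose.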 Only a sample is shown. Entries that show only a call come without a potency. Potency and affinity values are given separately.

Experiment: S. Typhimurium nonspecific reporter signal inhibition – Salmonella Typhimurium, GFP fluorescence, counter-screen for PhoP regulon inhibitor project, dose response (AID 2401);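 note: S. typhimurium with Mg-insensitive nmpC-GFP reporter grown at 10 µM Mg2+; drop in reporter fluorescence reflects general culture growth inhibition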
Settings: 4 h; series mostly up to 150 µM

Structure (SMILES) | outcome
CC1(C)CC(=O)C(/C=N/c2ncccc2C(=O)O)=C(O)C1 | inactive
CCOC(=O)c1ccc(NC(=O)Nc2cc(C)on2)cc1 | inactive
COc1ccc(NC2=NC(=S)N(c3cccc(C)c3)C23CCCCC3)cc1 | inactive
CN(C)c1ccc(Nc2nc(-c3cccnc3)cs2)cc1 | inactive
CCC(CC)NC(=O)COC(=O)c1ccc(OCC(=O)Nc2ccccc2OC)c(OC)c1 | inactive
O=C(O)C1CCCN1S(=O)(=O)c1ccc2[nH]c(=O)c(=O)[nH]c2c1 (stereo not given) | inactive
N=c1n(CCO)c2ccccc2n1Cc1ccc(Cl)cc1 | inactive
N=c1n(Cc2ccc(Cl)cc2)c2ccccc2n1CC(O)c1ccco1 (stereo not given) | inactive
N#CCC1c2ccccc2CCN1C(=O)Nc1ccc(Cl)cc1 (stereo not given) | inactive
N/C(=N\c1nc2ccccc2o1)NC(=O)c1ccccc1F | inactive
Cn1c(-c2ccc(N)cc2)nc2ccccc21 | inactive
CCCCCOc1ccc(NC(=O)C(=O)NCCC2=CCCCC2)cc1 | inactive
CN1/C(=C/C2CC(=O)N(c3cccc4ccccc34)C2=O)C(C)(C)c2ccccc21 (stereo not given) | inactive
CN1/C(=C\C=N\NC(=O)c2ccccc2Br)C(C)(C)c2ccccc21 | inactive
C=CCNC(=O)c1ccc(N(C)S(=O)(=O)c2ccc(OC)cc2)cc1 | inactive
CC(=O)Nc1nc(-c2ccc(Cl)cc2)nc(C)c1C(C)=O | inactive
COC(=O)c1ccccc1NC(=O)NCc1ccc2c(c1)OCO2 | inactive
c1ccc(-c2cnn3nnnc3n2)cc1 | inactive
O=C(NCc1cccs1)Nc1cccs1 | inactive
CSc1nnc2c3c4c(sc3nc(-n3nc(C)cc3C)n12)COC(C)(C)C4 | inactive
CC(C)Cn1cnc2sc3c(c2c1=N)CCCC3 | inactive
Cn1c(NCc2cc(Br)ccc2O)nc2ccccc21 | inactive
COc1cc(/C=C2/SC(=S)N(CC(=O)Nc3cccnc3)C2=O)cc(OC)c1OC | inactive

Structure (SMILES) | outcome
CC1Cc2ccccc2N1C(=O)COC(=O)c1ccc(S(=O)(=O)N(C)C)cc1 (stereo not given) | inactive
O=C(NC1CCCCC1)C(c1ccncc1)N(CC1CCCO1)C(=O)C(F)(F)F (stereo not given) | inactive
CCn1nnc(-c2ccccc2NC(=O)c2ccc(-n3cnnn3)cc2)n1 | inactive
c1ccc(COc2ccccc2CNCc2cccnc2)cc1 | inactive
O=C(COc1ccc(Br)cc1Cl)NC(=O)NCc1ccccc1 | inactive
Clc1ccc(OCCCn2ccnc2)c(Br)c1 | inactive
Clc1cc(Br)ccc1OCCn1ccnc1 | inactive
CC(C)NCCCOc1ccc(Cl)cc1Br | inactive
CCCCNCCCOc1cccc(Cl)c1Cl | inactive
CCN(Cc1ccccc1)C(=O)CN1C(=S)NC(C)(C)CC1C (stereo not given) | inactive
CCOC(=O)Nc1ccc(C)cc1C | inactive
COC(=O)c1[nH]c2ccc(C)cc2c1NC(=O)Nc1ccc(OC)cc1 | inactive
O=C(/C=C/c1cccs1)N1CCN(Cc2ccc3c(c2)OCO3)CC1 | inactive
O=C(Nc1cccc2ccccc12)c1ccc(Cn2cc(Cl)cn2)cc1 | inactive
NC(=O)c1cnn(Cc2ccc(Cl)cc2)c1N | inactive
CN(C)c1ccnc(Oc2ccc(F)cc2)c1C#N | inactive
COc1ccc(CN=C2Nc3ccccc3CS2)cc1 | inactive
Fc1ccc(-c2n[nH]c(=S)n2/N=C/c2c[nH]c3ccccc23)cc1 | inactive
Cc1cc(=O)[nH]c(N/N=C/c2c[nH]c3ccccc23)n1 | inactive
O=C(N/N=C/c1cn(-c2ccccc2)nc1-c1ccc(F)cc1)c1ccc2c(c1)OCO2 | inactive
CCCCn1c(/N=C/c2c[nH]c3ccccc23)nc2ccccc21 | inactive
Cc1c(NS(=O)(=O)c2ccccc2)c(=O)n(-c2ccccc2)n1C | inactive
Cc1ccc2nc(SCC(=O)NCc3ccco3)[nH]c2c1 | inactive

Structure (SMILES) | outcome
Cc1cccc(Nc2nnc(SCC(=O)NC3CCCc4ccccc43)s2)c1 (stereo not given) | inactive
Nc1cc(Br)c(N)c(Br)c1 | inactive
CC(=O)Nc1c(O)nc(SCC(=O)N2CCN(c3ccc(F)cc3)CC2)[nH]c1=O | inactive
CCOC(=O)CNS(=O)(=O)c1c(C)noc1C | inactive
CC1=C(C(=O)Nc2cccnc2)C(c2ccccn2)n2nnnc2N1 (stereo not given) | inactive
Cc1ccc(-n2nnnc2SCC(=O)Nc2ncc(Cc3ccccc3Cl)s2)cc1 | inactive
Cc1ccc([N+](=O)[O-])cc1-c1ccc(/C=C(\C#N)c2[nH]nc(N)c2C#N)o1 | inactive
CCOC(=O)Cn1nnnc1C(C(C)C)N(Cc1cccs1)Cc1cc2cc(C)ccc2[nH]c1=O (stereo not given) | inactive
O=C(Nc1cnn(Cc2ccc(F)cc2)c1)c1cnccn1 | inactive
Cc1ccc2cc(CN(CCO)Cc3nnnn3Cc3ccc(F)cc3)c(=O)[nH]c2c1 | inactive
Cc1cc(/C=N/NC(N)=S)c(C)n1-c1ccc(Cl)c(Cl)c1 | inactive
N#C/C=C(/N)c1ccc(Br)cc1 | inactive
Cc1ccc(/C=C/c2nnc(-c3ccc(C)cc3)o2)cc1 | inactive
O=C(c1[nH]ncc1-c1ccc(Cl)cc1)C1CO1 (stereo not given) | inactive
O=C1c2ccccc2C(=O)N1CCCc1nc2ccccc2c(=O)n1Cc1ccco1 | inactive
CCn1c(=O)c2c(O)cc(=O)oc2c2ccccc21 | inactive
COc1ccc(S(=O)(=O)n2ccc(-c3ccc(OCCN(C)c4ccccn4)cc3)n2)cc1 | inactive
COC(=O)c1ccc(NC(=S)NCCc2cccc(C)c2)cc1 | inactive
CCOC(=O)C1=C(c2ccccc2)NC(SC)=C(C#N)C1c1ccco1 (stereo not given) | inactive
CC1OC(Nc2cccc3ccccc23)C(O)C(O)C1O (stereo not given) | inactive
Cc1nc2ccccc2n1CC(=O)N/N=C\C=C\c1ccccc1 | inactive
Cc1cccc(C(=O)NC(NCc2ccco2)C(Cl)(Cl)Cl)c1 (stereo not given) | inactive
COc1ccc(-c2csc(NCc3ccco3)n2)cc1 | inactive

Structure (SMILES) | outcome
Cc1ccc2[nH]c3c(NCc4ccco4)ncnc3c2c1 | inactive
Oc1ccccc1Nc1nc(NCc2ccco2)c2ccccc2n1 | inactive
Cc1ccc(-c2nc(NCc3cccnc3)c3ccccc3n2)cc1 | inactive
COc1ccc(Nc2nc(NCc3ccco3)nc(N/N=C/c3ccccc3Cl)n2)cc1 | inactive
c1ccc(CN2CCN(c3nc(NCc4ccco4)c4ccccc4n3)CC2)cc1 | inactive
c1ccc(CNc2ncnc3ccccc23)cc1 | inactive
C#CC(C)(CC)NC(=O)c1cc(OC)c(OC)c(OC)c1 (stereo not given) | inactive
COC(=O)c1ccc(C)c(NC(=O)CN(c2cc(OC)ccc2OC)S(C)(=O)=O)c1 | inactive
CN(CC(=O)Nc1ccc(C#N)cc1)Cc1ccc(Cl)cc1 | inactive
Cc1cccc(C)c1Nc1nnc(SCC(=O)Nc2sccc2C#N)s1 | inactive
COc1ccc(S(=O)(=O)n2nc(OC(=O)c3cccs3)cc2N)cc1 | inactive
CCC(CC)c1nnc(NC(=O)Oc2ccccc2)s1 | inactive
CCOc1cccc(CNc2ccc(O)cc2)c1OCc1ccc(Cl)cc1Cl | inactive
CCOc1ccc(/C(O)=C2\C(=O)C(=O)N(CCN(C)C)C2c2cccc(OC)c2OC)cc1Cl (stereo not given) | inactive
Cc1ccc(OCc2nnc(SCC(=O)Nc3ccc4c(c3)OCO4)n2C)cc1 | inactive
BrC(=C\c1ccccc1)/C=N/N1CCN(c2ccccn2)CC1 | inactive
CCOC(=O)N1CCN(c2nc(C)c3c(n2)CCCC3=O)CC1 | inactive
COC(=O)C(C)N1C(=O)S/C(=C\c2cc(C)n(-c3ccccn3)c2C)C1=O (stereo not given) | inactive
Cc1ccc(-c2nc3ccccc3[nH]2)cc1NC(=S)NC(=O)c1ccccc1Br | inactive
Cc1c(NS(=O)(=O)c2ccc(N(C)C3CCCCC3)c([N+](=O)[O-])c2)c(=O)n(-c2ccccc2)n1C | inactive
Cc1cc(C)cc(CC(Cc2nc3ccccc3[nH]2)c2nc3ccccc3[nH]2)c1 (stereo not given) | inactive
COc1ccc(C(=O)N2CCN(C(=O)c3ccco3)CC2)cc1OC | inactive
Cc1cccc2cc(C#N)c(N3CCN(C)CC3)nc12 | inactive

Structure (SMILES) | outcome
NC(=O)c1c(NC(=O)CN2C(=O)CCC2=O)sc2c1CCCCC2 | inactive
CC(C)(C)C1CCc2c(sc(NC(=O)c3cccs3)c2C(=O)N2CCCCC2)C1 (stereo not given) | inactive
CCOC(=O)c1c(NC(=O)Nc2ccc(C)cc2)sc2c1CCN(C)C2 | inactive
CCCCCOC(=O)C1=C(C)Nc2nnnn2C1c1ccc(OC)c(OC)c1OC (stereo not given) | inactive
CCn1nnc(-c2ccccc2NS(=O)(=O)c2ccc(S(=O)(=O)N3CCCCCC3)cc2)n1 | inactive
O=C(CSc1ccc2c(c1)OCCO2)NCCc1ccc(Cl)cc1Cl | inactive
Cc1[nH]c2ccccc2c1C(c1ccncc1)N1CCN(c2ccc(F)cc2)CC1 (stereo not given) | inactive
Oc1ccc(C=Nc2ccc3ncccc3c2)c(O)c1 | inactive
Oc1ccc(C=Nc2cccc3ncccc23)c(O)c1 | inactive
CCCNC(=O)COC(=O)CCC(=O)c1ccc(F)cc1 | inactive
O=C1CC(N2CCN(Cc3ccccc3)CC2)C(=O)N1c1ccccc1 (stereo not given) | inactive
OCCN(Cc1ccccc1)Cc1ccc(Cl)cc1 | inactive
OCCNc1ccc(Cl)cc1 | inactive
O=C(CN1CCCCCC1)Nc1cccc(Br)c1 | inactive
COCCn1c(-c2ccccc2F)n[nH]c1=S | inactive
CCOC(=O)/C(=C/C=C/c1ccccc1)NC(=O)c1ccccc1 | inactive
O=c1cc(O)nc(SCc2ccccc2Cl)[nH]1 | inactive
O=C1c2ccccc2C(=O)N1CCCc1nc(-c2ccccn2)no1 | inactive
CC1=NN(c2ccc(Cl)cc2)C(=O)C1C(c1cccc(O)c1)c1c(C)[nH]n(-c2ccc(Cl)cc2)c1=O (stereo not given) | inactive
O=C(Nn1c(O)c(C=C2N=c3ccccc3=N2)sc1=S)c1ccc(Cl)cc1 | inactive
CCOC(=O)/C=C1\SCC(=O)N1CC(=O)NC1CCCCC1 | inactive
O=C(CN(c1ccc(F)cc1)S(=O)(=O)c1ccc2c(c1)OCCO2)NCc1cccnc1 | inactive
S=C(c1ccc2c(c1)OCO2)N1CCCC1 | inactive
